Laboratory results reported in PubChem BioAssay (NCATS).
Values joined by “and” are separate entries in the source; they are usually repeats but may differ in a detail not shown here. Equal values may be shown once. Results filed as inconclusive are left out. Values without a mark were called inactive. Active and inactive are the calls of the source. Unless noted, the call rests on the fitted dose curve. Numbered stars: 1 amine (or outer) side, 2 acyl side, 3 side chain; on linkers, the order of the positions; unused ones are H or OH. Bridge positions count the residues as written; N and C are the ends. Square brackets hold non-standard residues; d marks the D form. Peptide text beside a SMILES is read from it. I, II: the chains in the order shown. Actinocin(9to1) = Cc1c2oc3c(C)ccc(C(=O)[*:1])c3nc-2c(C(=O)[*:2])c(N)c1=O; NMeV = CN[C@H](C(=O)O)C(C)C; Sar = CNCC(=O)O

System: not listed separately
Test: AP1 Signaling Pathway (AID 357; active means well fitted curve in either direction with a large enough effect, not every such curve was filed as active; further: on the % scale 0 is the no-effect control and ±100 the full control effect)
Conditions: ME-180 (cervical carcinoma) AP-1-bla reporter, EGF-induced, beta-lactamase ratio, 5 h; at 17.2 µM (top of the series)
How it was run: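 In this screen, ME-180 cells in Opti-MEM with 0.5% dialyzed FBS received EC50 EGF and compound titrations for 5 h. AP-1 reporter beta-lactamase was detected via CCF4 ratio, giving AC50 for positive and negative modulators.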

Row | SMILES | activity change, negative = inhibition
1 | COc1ccc(CCN2CCC(Nc3nc4ccccc4n3Cc3ccc(F)cc3)CC2)cc1 | -6.26% and 6.64%
2 | CCn1cc(C(=O)O)c(=O)c2cnc(N3CCCC3)nc21 | 5.94%
3 | CCCCOc1ccc(OCCCN2CCOCC2)cc1 | 5.36% and -1.05%
4 | CCCCC(=O)O[C@]1(C(=O)CO)CC[C@H]2[C@@H]3CCC4=CC(=O)CC[C@]4(C)[C@H]3[C@@H](O)C[C@@]21C | 5.88%
5 | CC(=O)O[C@H]1C[C@@H]2CC[C@@H]3[C@H](CC[C@@]4(C)[C@H]3C[C@H]([N+]3(C)CCCCC3)[C@@H]4OC(C)=O)[C@@]2(C)C[C@@H]1[N+]1(C)CCCCC1 | 10.4%
6 | C[C@@H](CN(C)C)CN1c2ccccc2Sc2ccccc21 | 82.2% [activator] (active)
7 | Cc1cccc(C)c1NC(=O)CN1CCN(CCCC(c2ccc(F)cc2)c2ccc(F)cc2)CC1 | 4.39%
8 | CN(C)CCCOc1nn(Cc2ccccc2)c2ccccc12 | 10.8%
9 | CC(=O)c1ccc2c(c1)N(CCCN1CCC(CCO)CC1)c1ccccc1S2 | 4.33%
10 | CN(C)CCOc1ccccc1Cc1ccccc1 | 16.9%

Target: Cytochrome P450 1A2 (Homo sapiens) (UniProt P05177)
Sequence (P05177 whole entry, looked up): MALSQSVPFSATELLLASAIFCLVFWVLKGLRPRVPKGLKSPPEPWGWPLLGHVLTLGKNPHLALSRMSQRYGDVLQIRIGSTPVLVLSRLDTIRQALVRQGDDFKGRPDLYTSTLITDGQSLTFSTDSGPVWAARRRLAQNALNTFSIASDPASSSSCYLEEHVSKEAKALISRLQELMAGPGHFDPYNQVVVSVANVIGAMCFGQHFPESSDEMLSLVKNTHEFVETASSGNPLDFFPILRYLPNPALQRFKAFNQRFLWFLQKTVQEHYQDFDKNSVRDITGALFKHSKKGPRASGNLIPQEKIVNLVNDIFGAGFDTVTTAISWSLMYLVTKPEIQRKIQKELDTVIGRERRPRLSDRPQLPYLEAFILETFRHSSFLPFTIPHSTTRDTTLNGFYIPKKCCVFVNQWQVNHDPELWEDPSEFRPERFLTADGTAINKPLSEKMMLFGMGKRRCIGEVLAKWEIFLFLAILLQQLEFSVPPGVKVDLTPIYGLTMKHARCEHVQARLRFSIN
Test: p450-cyp1a2 (AID 410); further: potency means the concentration at half of the fitted maximal effect;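 on activity change, negative = inhibition: -100% = full effect of reference inhibitor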
Conditions: recombinant CYP1A2, luciferin-ME demethylation, luminescence; series mostly up to 25.6 µM; activity change, negative = inhibition: at the top concentration
How it was run: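 Read-out is luminescence from luciferin produced by CYP1A2 demethylation of Luciferin-ME (100uM, at Km). Detection reagent stopped the 60 min NADPH-dependent reaction; signals were normalized to 57 uM furafylline.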

Row | SMILES | activity change, negative = inhibition | Potency
11 | CN1CCC(=C2c3ccccc3Sc3ccccc32)CC1 | -17.4% | 
12 | CNCC[C@@H](Oc1ccccc1C)c1ccccc1 |  | 15.8 µM (active)
13 | NC(=NCCCCCCN=C(N)/N=C(\N)Nc1ccc(Cl)cc1)/N=C(\N)Nc1ccc(Cl)cc1 |  | 15.8 µM (active)
14 | C[C@@H]1CN(CCCn2c3ccccc3c3ccccc32)C[C@H](C)N1 |  | 0.794 µM (active)
15 | CN1[C@@H]2CC[C@H]1CC(OC(=O)c1c[nH]c3ccccc13)C2 (some centres undefined) | 0.4% [at 57 µM] | 
16 | CC[N+](CC)(CCNC(=O)C(=O)NCC[N+](CC)(CC)Cc1ccccc1Cl)Cc1ccccc1Cl | -26.2% [at 57 µM] | 

System: not listed separately
Test: Cell Viability - BJ (AID 421);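 further: potency means the concentration at half of the fitted maximal effect; cells exposed to compound for 40 hours at 37 °C before readout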
Conditions: BJ fibroblast viability, qHTS
How it was run: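 Cytotoxicity in human BJ foreskin fibroblasts is scored as loss of cellular ATP after a 40-hour exposure, measured by luciferase luminescence. Controls are DMSO and 100 uM tamoxifen.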

Row | SMILES | Potency
17 | O=c1ccc2ccccc2o1 | > 92 µM
18 | CC/C(=C(/CC)c1ccc(O)cc1)c1ccc(O)cc1 | > 92 µM
19 | COc1cccc2c1C(=O)c1c(O)c3c(c(O)c1C2=O)C[C@@](O)(C(=O)CO)C[C@@H]3O[C@H]1C[C@H](N)[C@H](O)[C@H](C)O1 | 0.177 µM (active)
20 | Cc1c2oc3c(C)ccc(C(=O)N[C@@H]4C(=O)N[C@H](C(C)C)C(=O)N5CCC[C@H]5C(=O)N(C)CC(=O)N(C)[C@@H](C(C)C)C(=O)O[C@@H]4C)c3nc-2c(C(=O)N[C@@H]2C(=O)N[C@H](C(C)C)C(=O)N3CCC[C@H]3C(=O)N(C)CC(=O)N(C)[C@@H](C(C)C)C(=O)O[C@@H]2C)c(N)c1=O (I: T[dV]P[Sar][NMeV] / II: T[dV]P[Sar][NMeV]; ester I:1-I:C, II:1-II:C; linker I:N-II:N via Actinocin(9to1)) | 0.00132 µM (active)
21 | O=C1OC(c2ccc(O)cc2)(c2ccc(O)cc2)c2ccccc21 | > 92 µM
22 | O=C(O)CCCCC(=O)O | > 92 µM
23 | COC1=CC(=O)C[C@@H](C)[C@]12Oc1c(Cl)c(OC)cc(OC)c1C2=O | > 92 µM
24 | CN(C)/N=N/c1nc[nH]c1C(N)=O | > 92 µM
25 | C[C@]12CC[C@@H]3c4ccc(O)cc4CC[C@H]3[C@@H]1CC[C@@H]2O | > 92 µM
26 | CCCCCCc1ccc(O)cc1O | > 92 µM
27 | CC(O)C(=O)O (centres undefined) | > 92 µM
28 | C=CCc1ccc(O)c(OC)c1 | > 92 µM
29 | Nc1ccc(C(=O)O)cc1 | > 92 µM
